The whole screen tested about 310,000 compounds, of which about 14,000 (4.5%) showed an effect of 50% or more. The effect is printed as a negative number. What follows is part of a selection rich in strong results, with near analogues and random picks from the rest.
target: human ether-à-go-go-related gene (hERG) potassium channel (human, UniProt Q12809); assay: primary screen, population patch clamp on CHO cells stably expressing hERG; higher = less effect of the substance
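Further: peak tail current of the secondary pulse compared with the same well before compound.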

Sequence of human ether-à-go-go-related gene (hERG) potassium channel (Q12809 whole entry, looked up): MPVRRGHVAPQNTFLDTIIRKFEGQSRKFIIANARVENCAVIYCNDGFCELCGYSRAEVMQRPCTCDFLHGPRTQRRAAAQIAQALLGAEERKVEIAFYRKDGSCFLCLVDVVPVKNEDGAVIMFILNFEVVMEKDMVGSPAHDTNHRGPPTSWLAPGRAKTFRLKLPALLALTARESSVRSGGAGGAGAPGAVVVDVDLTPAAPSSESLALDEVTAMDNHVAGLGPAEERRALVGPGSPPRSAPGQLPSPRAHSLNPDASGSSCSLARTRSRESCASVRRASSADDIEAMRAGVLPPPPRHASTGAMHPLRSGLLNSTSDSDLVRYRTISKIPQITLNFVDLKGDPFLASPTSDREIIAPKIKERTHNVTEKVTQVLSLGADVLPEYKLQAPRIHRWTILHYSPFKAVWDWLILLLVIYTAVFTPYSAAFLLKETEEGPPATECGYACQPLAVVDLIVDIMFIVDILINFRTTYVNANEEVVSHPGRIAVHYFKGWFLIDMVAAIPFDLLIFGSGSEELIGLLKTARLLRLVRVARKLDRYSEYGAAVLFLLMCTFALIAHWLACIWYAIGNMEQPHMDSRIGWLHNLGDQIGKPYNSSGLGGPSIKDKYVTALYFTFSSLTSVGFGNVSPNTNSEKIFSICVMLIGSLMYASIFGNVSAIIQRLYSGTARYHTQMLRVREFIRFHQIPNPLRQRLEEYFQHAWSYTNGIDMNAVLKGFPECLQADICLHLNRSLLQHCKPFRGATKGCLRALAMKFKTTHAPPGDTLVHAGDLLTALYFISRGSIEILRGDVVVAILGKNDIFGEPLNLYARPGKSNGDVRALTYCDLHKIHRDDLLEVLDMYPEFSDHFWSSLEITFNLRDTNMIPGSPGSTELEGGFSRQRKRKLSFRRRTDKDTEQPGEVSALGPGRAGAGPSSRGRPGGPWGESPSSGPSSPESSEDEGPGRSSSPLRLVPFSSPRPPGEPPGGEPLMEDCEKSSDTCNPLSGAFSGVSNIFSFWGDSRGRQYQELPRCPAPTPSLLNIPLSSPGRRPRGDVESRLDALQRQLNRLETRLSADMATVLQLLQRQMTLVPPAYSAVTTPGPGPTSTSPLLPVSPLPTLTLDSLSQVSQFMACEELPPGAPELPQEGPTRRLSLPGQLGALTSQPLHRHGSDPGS

| SMILES | hERG current change (%, negative = inhibition) at 10uM [%] |
| --- | --- |
| COC(=O)[C@@H](NC(=O)NCCC1=CCCCC1)C(C)C | -3.29 |
| CCOC(=O)CCCCC(=O)c1[nH]c(=O)[nH]c1C[n+]1ccccc1.[Cl-] | 26.4 |
| O=C(NCCc1nc2ccccc2[nH]1)/C(=C/c1ccco1)NC(=O)c1ccco1 | -17.3 |
| Cc1cc(C)cc(NC(=O)N2CCC(C(=O)c3ccc(F)cc3)CC2)c1 | -77.7 |
| CC1CCN(C(=O)c2ccc3c(c2)NC(=O)CN3)CC1 | 8.49 |
| CCN(C(=O)c1ccnn1C)c1ccccc1 | 4.75 |
| Cc1ccccc1CCN1CCCC(CN(C)C(=O)C(=O)c2ccco2)C1 (centres unmarked) | -70.1 |
| CCN(CC)c1cccc(OCC(=O)N(C)CCC#N)c1 | 18.9 |
| Cc1cccn2c(=O)c3cc(C(=O)N4COCC4(C)C)n(Cc4ccccc4)c3nc12 | 1.23 |
| O=C(O)c1ccc(C(=O)O)c(C(=O)c2ccc(NC(=O)c3ccccc3)cc2)c1 | 8.99 |
| Cc1ccc(C(=O)NCc2ccccn2)o1 | 4.94 |
| C=CCN1C(=O)NC(=O)/C(=C/c2ccoc2)C1=O | 20.5 |
| CC1CCN(CCNC(=O)C2CCCN(c3ncnc4c3nc3n4CCCCC3)C2)CC1 (centres unmarked) | 12.5 |
| O=C1COc2ccc(C(=O)COC(=O)Cc3ccccc3)cc2N1 | -13 |
| COC(=O)c1ccc(C)c(NC(=O)C2CC(=O)N(C3CCCC(C)C3C)C2)c1 (centres unmarked) | -11.5 |
| COc1ccc(-c2csc(-c3cccnc3)n2)cc1C | -3.79 |
| COc1cccc(-c2c(C(=O)N/N=C/c3ccoc3)nnn2-c2nonc2N)c1 | -9.92 |
| N#Cc1ccc(S(=O)(=O)NC2CCN(Cc3ccccc3)CC2)cc1 | -31.8 |
| O=C(CSc1nc2c(sc3ccccc32)c(=O)n1CCCN1CCCC1)NCc1ccco1 | -73 |
| NNc1nnc2c3cc(F)ccc3n(Cc3ccccc3)c2n1 | -22.4 |
| CCOc1ccc(NCc2cccn2-c2nnc(N3CCC(C(=O)NCCCN4CCCCC4C)CC3)s2)cc1 (centres unmarked) | -53.8 |
| Cc1ccc(C(=O)c2c3ccc(C(F)(F)F)cc3[n+]([O-])n2CCC(N)=O)cc1 | -66.2 |
| Cc1sc(NC(=O)C2=COCCO2)nc1-c1ccc(F)cc1 | 15.5 |
| O=C1/C(=C\c2ccc(Br)o2)SC(=Nc2ccccc2)N1c1ccccc1 | -10.1 |
| COC(=O)c1ccc(CN2CCN(CC(C)C)C(CCO)C2)cc1 (centres unmarked) | -3.11 |
| COc1ccc(C(=O)CCN2CCN(c3ccccc3F)CC2)cc1.Cl | -71.5 |
| Cn1c(SCc2ccc(C#N)cc2)nnc1-c1ccccc1 | -29 |

| SMILES | hERG current change (%, negative = inhibition) at 10uM [%] |
| --- | --- |
| Cl.OC(COc1ccc2c(c1)OCO2)CN1CCCC1 (centres unmarked) | 5.48 |
| CCOC(=O)C1(Cc2cccc(OC)c2)CCN(Cc2cnc(N)nc2)CC1 | -28.2 |
| C=CCn1c(O)c(N=Nc2ccccc2C)c2ccccc21 | 4.06 |
| N#Cc1ccc(Nc2nc(-c3ccc(O)cc3O)cs2)cc1C(F)(F)F | 11.9 |
| COc1ccc(CC(=O)N(C)CC(=O)Nc2ccccc2SC)cc1 | 8.56 |
| O=[N+]([O-])c1cc(/C=N\Nc2ccccn2)ccc1Cl | 18.4 |
| Cc1ccc(NC(=O)/C(=C/c2ccc([N+](=O)[O-])cc2)NC(=O)c2ccccc2)cc1 | -12 |
| CCC(Oc1ccccc1)C(=O)NCCOC (centres unmarked) | -8.48 |
| O=C(NC1CCS(=O)(=O)C1)c1ccc2c(c1)OCO2 (centres unmarked) | 13 |
| O=C(Cn1ncc(N2CCCC2)c(Br)c1=O)c1ccc(Cl)cc1 | -23.1 |
| CCNc1nc(NC(C)C)nc(N(C#N)CCOc2ccccc2)n1 | -26 |
| COCCNC(=O)c1ccc2c(c1)S(=O)(=O)c1cc(Cl)ccc1C2=O | -3.38 |
| Cc1c(NC2=CC(=O)CCC2)c(=O)n(-c2ccccc2)n1C | 8.37 |
| CCOC(=O)C1=C(O)/C(=C/c2ccc(OCC(=O)Nc3ccc(C)cc3)cc2)N=C1C | 10.6 |
| O=C1COc2ccc(S(=O)(=O)CCC(=O)N3CCN(c4cccc(Cl)c4)CC3)cc2N1 | -58.4 |
| Cc1c(C)n(CCCN(C)C)c2ncnc(NCc3ccccc3)c12 | -13.9 |
| CN(C)c1ccc(/C=N/NC(=O)c2ccc(Cn3cc(Br)cn3)o2)cc1 | -46.1 |
| CC(Cc1ccsc1)NCc1cn[nH]c1-c1ccc(F)cc1F (centres unmarked) | -66.3 |
| CCCCNC(=O)CCCCCNS(=O)(=O)c1ccc(OC)cc1 | 13.8 |
| CN(Cc1c(C(=O)N2CCc3ccccc3C2)nc2ccc(Cl)cn12)C(C1CC1)C1CC1 | -45.9 |
| Cc1ccn2c(=O)c(NC(=O)COc3ccccc3)c(C)nc2c1 | -56.9 |
| CCCCN1C(=S)NC[C@@H]1Cc1ccccc1 | -11.8 |
| O=C(c1ccc(S(=O)(=O)Nc2ccccc2F)cc1)N1CCCCCC1 | 2.93 |
| CC(=O)N(c1ccc2oc(=O)sc2c1)S(=O)(=O)c1cccc2cccnc12 | 5.98 |
| O=C(C1CCN(S(=O)(=O)c2ccc(Cl)cc2)CC1)N1CCN(c2ccccn2)CC1 | -64.7 |
| O=C(CC1NC(=O)NC1=O)Nc1ccccc1 (centres unmarked) | -0.537 |

Source: publication PMC4336329 (PLoS ONE, 2015)
